Here are results for ten compounds from PubChem BioAssay (NCATS).

Experiment [1] is described as follows: qHTS profiling of the MIPE4 collection as inhibitors of Plasmodium falciparum (DD2) proliferation (AID 743345). The settings on record: P. falciparum Dd2 in erythrocytes, SYBR Green DNA, 72 h; at 28.5 µM (top of the series) unless noted. A digest of the protocol: (§1)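 Parasite DNA was quantified by SYBR Green I fluorescence (ex 485, em 535 nm) after overnight lysis in saponin/Triton buffer at room temperature. Cultures at 0.3% parasitemia and 2.5% hematocrit were first exposed to compound for 72 h at 37 C; signals were normalised to artemisinin (0.29 uM) and vehicle wells.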
In general terms: Quantitative high-throughput screening tests each substance at several concentrations.

Experiment [2] can be described thus: qHTS profiling of the MIPE4 collection as inhibitors of Plasmodium falciparum (DD2) proliferation (Rep 2) (AID 743346). To be noted: P. falciparum Dd2 in erythrocytes, SYBR Green DNA, 72 h; at 28.5 µM (top of the series) unless noted. The essentials: as §1
Experiment [3] is described as follows: qHTS profiling of the MIPE4 collection as inhibitors of Plasmodium falciparum (HB3) proliferation (AID 743347).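 Note: plate controls were DMSO vehicle wells for no effect and artemisinin wells for full effect.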 To be noted: P. falciparum HB3 in erythrocytes, SYBR Green DNA, 72 h; at 28.5 µM (top of the series) unless noted. The essentials: as §1
Experiment [4] in a line: High-throughput drug toxicity screening in the BPDCN cell line Gen2.2 (AID 1224824).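 Note: cells exposed to compounds for 48 h before reading.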 The settings on record: Gen2.2 BPDCN cells; at 45.8 µM (top of the series) unless noted. The essentials:
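Gen2.2 cells (500/well) in phenol red-free RPMI with 10% FBS were exposed to compounds for 48 h at 37 °C, 5% CO2. Viability was read by CellTiter-Glo luminescence and normalized to DMSO (100%) and 9.2 uM bortezomib (0%).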

Experiment [5] is described as follows: High-throughput drug toxicity screening in the BPDCN cell line Cal-1 (AID 1224825). To be noted: Cal-1 BPDCN cell viability, qHTS; at 45.8 µM (top of the series) unless noted. The essentials: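 Viability of the BPDCN line Cal-1 is measured as ATP-based luminescence (CellTiter-Glo) following 48 h incubation with compounds. Percent activity uses DMSO-treated wells as 100% and 9.2 uM bortezomib as 0%.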

Experiment [6] in a line: qHTS assay for measurement of the activity of small molecule inhibitors on Zika virus induced Caspase-3 activity in human iPSC derived neural progenitor cells (hNPCs) (AID 1224857; active = well fitted inhibition curve with a large enough effect; note: % of control where 0% means no effect; nearly all actives have a fitted effect of over 65% in size). The essentials: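 Human iPSC-derived neural progenitor cells pretreated 1 hr with compounds, then infected with Zika virus (2 FFU/cell) for 6 hours at 37 C. Caspase-3/7 measured by Caspase-Glo luminescence; % inhibition calculated from induction scaled to uninfected (0%) and infected (100%) wells.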

Experiment [7] is described as follows: qHTS assay for measurement of the activity of small molecule inhibitors on Zika virus induced Caspase-3 activity in human astrocytoma cells (AID 1224859; active = well fitted inhibition curve with a large enough effect;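 note: plate controls were ZIKV-infected untreated cells for no effect and uninfected cells for full effect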). The essentials:
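SNB-19 astrocytoma cells, 250/well, pretreated 1 h with compounds, then Zika virus at 2 FFU/cell for 6 h at 37 C; Caspase-Glo 3/7 luminescence after 30 min; percent inhibition normalised to uninfected and infected controls.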

A short description of experiment [8]: qHTS Screen of the MIPE 4.0 Collection Against Ewings Sarcoma (TC71) (AID 1259253; active = well fitted inhibition curve with a large enough effect; note: nearly all actives have a fitted effect of over 40% in size; note: potency is the fitted concentration of half-maximal effect). A digest of the protocol:
(§2)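 Measured: ATP luminescence (CellTiter-Glo) 10 min after reagent addition, following 48 h drug treatment. Relative luciferase units converted to percent activity, with no-cell wells as full and DMSO wells as zero inhibition.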

Experiment [9] can be described thus: qHTS Screen of the MIPE 4.0 Collection Against Ewings Sarcoma (EW8) (AID 1259255; active = well fitted inhibition curve with a large enough effect; note: nearly all actives have a fitted effect of over 35% in size; note: potency is the fitted concentration of half-maximal effect;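 for viability: 100% = DMSO-treated cells and 0% = medium-only wells without cells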). The essentials:
as §2

Experiment [10] in a line: qHTS Screen of the MIPE 4.0 Collection Against Ewings Sarcoma (RDES) (AID 1259252; active = well fitted inhibition curve with a large enough effect; note: nearly all actives have a fitted effect of over 35% in size; note: potency is the fitted concentration of half-maximal effect). A digest of the protocol:
as §2

Molecules are shown by their SMILES. Results filed as inconclusive are left out. Calls of active or inactive are those of the source. Unless noted, the rule behind the calls is not given here.

For the compound `CC(C)c1cc(C(C)C)c(CC(=O)NS(=O)(=O)Oc2c(C(C)C)cccc2C(C)C)c(C(C)C)c1`, the parasite growth remaining, % of DMSO control (lower = more inhibition) in [1] turned out to be 89.6%. Moreover, the parasite growth, % of control (lower = inhibition) in [2] stood at 80.1%. In experiment [3], this compound registered a growth, % of control of 89.6%. For the same compound, in experiment [4], the cell viability, % of control (lower = more cytotoxic) amounted to 94.3%. Besides, the viability (% of control) in [5] was 60.9%. Further, the Potency result in [6] and in experiment [7] was “inactive” throughout. Besides, the figures for the Potency in [8] and in [9] were 743 nM (active) and 7430 nM (active), respectively.

`C#Cc1cccc(Nc2ncnc3cc(OCCOC)c(OCCO)cc23)c1` yielded a parasite growth, % of control (lower = inhibition) in experiment [2] of 18.2%. Moreover, the growth, % of control in experiment [3] came out at 4.56%. Moreover, the cell viability, % of control (lower = more cytotoxic) in experiment [4] amounted to 38.2%. In addition, the viability (% of control) in experiment [5] was found to be 12.5%. Moreover, the Potency result in experiment [6] is “inactive”. Also, the Potency in experiment [10] was 935 nM (active); in [8], 18700 nM (active); in experiment [9], 9350 nM (active).

`C[C@]12CCC(=O)C=C1[C@@H]1CC1[C@H]1[C@H]3[C@@H]4C[C@H]4[C@@]4(CCC(=O)O4)[C@@]3(C)CC[C@H]12` (stereo partly drawn): the parasite growth remaining, % of DMSO control (lower = more inhibition) in experiment [1] was found to be 82.7%. This compound also showed a parasite growth, % of control (lower = inhibition) in [2] of 41.4%. Further, the growth, % of control in experiment [3] stood at 71.4%. In [4], the cell viability, % of control (lower = more cytotoxic) came out at 75.3%. Besides, in experiment [5], the viability (% of control) turned out to be 92.9%. In addition, the Potency entry in [6], in experiment [10], in experiment [8] and in experiment [9] was “inactive” throughout.

Take `COc1cc(CCc2cc(NC(=O)c3ccc(N4C[C@@H](C)N[C@@H](C)C4)cc3)n[nH]2)cc(OC)c1`: in experiment [1], the parasite growth remaining, % of DMSO control (lower = more inhibition) worked out at 66.7%. Moreover, the parasite growth, % of control (lower = inhibition) in [2] amounted to 43.7%. This compound also yielded a growth, % of control in experiment [3] of 10.3%. In addition, in experiment [4], the cell viability, % of control (lower = more cytotoxic) was determined as 14%. In addition, in experiment [5], the viability (% of control) came out at 4.08%. For the same compound, the Potency result in experiment [6] and in [7] was “inactive” throughout. The Potency in [8] and in [9] was 16600 nM (active) each time.

Turning to `Cc1cnc(NC(=O)Nc2cc(Br)c(C)cc2OC[C@@H]2CNCCO2)cn1`, the parasite growth remaining, % of DMSO control (lower = more inhibition) in experiment [1] amounted to 7.73%. Further, the parasite growth, % of control (lower = inhibition) in experiment [2] is 8.58%. The compound also came in with a growth, % of control in [3] of 2.97%. For the same compound, the cell viability, % of control (lower = more cytotoxic) in experiment [4] came out at 20.9%. In addition, in experiment [5], the viability (% of control) came out at 7.84%. Further, the Potency result in experiment [6] and in experiment [7] was “inactive” in each case. The Potency is 590 nM (active) in [8] and 833 nM (active) in experiment [9].

For the compound `O=C(C=CC#Cc1cccc(NS(=O)(=O)c2ccccc2)c1)NO`, the parasite growth remaining, % of DMSO control (lower = more inhibition) in experiment [1] worked out at 7.17%. In [2], this compound returned a parasite growth, % of control (lower = inhibition) of 8.22%. The compound further yielded a growth, % of control in experiment [3] of 4.3%. The cell viability, % of control (lower = more cytotoxic) in experiment [4] worked out at 4.86%. Also, the viability (% of control) in experiment [5] came out at 3.48%. Also, the Potency result in experiment [6] and in experiment [7] was “inactive” each time. Besides, the Potency is 1320 nM (active) in experiment [8] and 935 nM (active) in experiment [9].

`COc1ccc(C[C@@H](C)[C@@H](C)Cc2ccc(OC)c(OC)c2)cc1OC`: the parasite growth remaining, % of DMSO control (lower = more inhibition) in [1] came to 87.5%. In experiment [2], this compound yielded a parasite growth, % of control (lower = inhibition) of 60.3%. In experiment [3], this compound returned a growth, % of control of 30.9%. Moreover, in [4], the cell viability, % of control (lower = more cytotoxic) was 6.99%. Also, the viability (% of control) in experiment [5] amounted to 8.52%. Moreover, the Potency result in experiment [6] was “inactive”. Besides, the figures for the Potency in experiment [10], in experiment [8] and in experiment [9] were 743 nM (active), 1180 nM (active) and 1180 nM (active), respectively.

As to `C[C@H](CCC(=O)O)[C@H]1CCC2C3C[C@H](O)[C@@H]4C[C@H](O)CC[C@]4(C)C3CC[C@@]21C` (stereo partly drawn), the parasite growth remaining, % of DMSO control (lower = more inhibition) in experiment [1] is 102%. The compound also showed a parasite growth, % of control (lower = inhibition) in [2] of 88.7%. This compound also yielded a growth, % of control in [3] of 103%. The cell viability, % of control (lower = more cytotoxic) in experiment [4] is 130%. In [5], the viability (% of control) came out at 120%. Also, the Potency result in experiment [6], in [10], in experiment [8] and in [9] was “inactive” throughout.

`C=CC(=O)Nc1cccc(Nc2nc(NC3CCC(N(C)C)CC3)nc3c2ncn3C(C)C)c1` (stereo not drawn): in experiment [1], the parasite growth remaining, % of DMSO control (lower = more inhibition) was found to be 15.3%. This compound yielded a parasite growth, % of control (lower = inhibition) in experiment [2] of 35.4%. The same compound yielded a growth, % of control in [3] of 4.69%. The cell viability, % of control (lower = more cytotoxic) in [4] was found to be 5.58%. Besides, the viability (% of control) in [5] came out at 2.19%. Further, the Potency entry in [6] is “inactive”. Moreover, the Potency is 14.8 nM (active) in [10], 469 nM (active) in experiment [8] and 526 nM (active) in experiment [9].

Regarding `CC(C)(O)Cn1c(NC(=O)c2ccc(-c3cn[nH]c3)s2)nc2cc(CN3CCOCC3)ccc21`, the parasite growth remaining, % of DMSO control (lower = more inhibition) in [1] amounted to 7.56%. This compound registered a parasite growth, % of control (lower = inhibition) in experiment [2] of 9.94%. Further, the cell viability, % of control (lower = more cytotoxic) in [4] is 7.04%. In addition, the viability (% of control) in experiment [5] is 3.65%. Moreover, the Potency result in experiment [6] was “inactive”. Besides, the values for the Potency in [10], in experiment [8] and in experiment [9] were 1660 nM (active), 1660 nM (active) and 2960 nM (active), respectively.
